Activity calls are given as the source filed them. The calls were made as follows: active = hit-call score of the fitted dose curve at least 0.9, where 1 is the maximum; inactive = score below 0.9.
Legend:
[1] = target: Bile acid receptor (Homo sapiens) (UniProt Q96RI1); test: ATG_IR1_CIS: Attagene CIS-FACTORIAL HepG2 Assay for human Nuclear Receptor Subfamily 1 Group H Member 4 (NR1H4), IR1 submotif (AID 2282946); details: IR1 reporter transcription, actives raise or lower the signal
How it was run: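 Transient MRTU transfection, HepG2; 24 h dosing; RNA → RT-PCR → 6-FAM primer extension → HpaI digest → capillary electrophoresis fluorescence. Gain/loss of signal fitted relative to DMSO.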

[2] = ATG_ISRE_CIS: Attagene CIS-FACTORIAL HepG2 Assay for human Interferon Regulatory Factor 1 (IRF1) binding to an Interferon-Stimulated Response Element (ISRE) (AID 2282948); details: HepG2 ISRE cis-reporter (Attagene), mRNA transcription readout; actives raise or lower the signal
How it was run: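 HepG2 cells transiently transfected with multiplexed cis-promoter reporter units; after 24 h compound exposure, reporter mRNA quantified by RT-PCR, FAM labelling, HpaI digestion and capillary electrophoresis. Bidirectional fit versus DMSO baseline.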

[3] = ATG_M_32_CIS: Attagene CIS-FACTORIAL HepG2 Assay for M32 Transcription Factor (Internal Marker) (AID 2282949); details: HepG2 Attagene cis-factorial M32 reporter, mRNA; actives raise or lower the signal;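 also: background control marker of the multiplexed CIS panel rather than a real target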
How it was run: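 Internal background marker read-out: RT-PCR/capillary electrophoresis fluorescence of reporter transcripts from transiently transfected HepG2 cells after 24 h chemical exposure. Activity fitted bidirectionally relative to DMSO negative control.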

[4] = ATG_M_06_CIS: Attagene CIS-FACTORIAL HepG2 Assay for M06 Transcription Factor (Internal Marker) (AID 2282950); details: HepG2 Attagene CIS-FACTORIAL M06 internal marker reporter; actives raise or lower the signal
How it was run: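 HepG2 cells transiently transfected with cis-regulated multiple reporter transcription units were exposed to chemical for 24 h; reporter mRNA was quantified by RT-PCR, 6-FAM primer labelling, HpaI digestion and capillary electrophoresis, fitted bidirectionally against DMSO.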

[5] = target: Hypoxia-inducible factor 1-alpha (Homo sapiens) (UniProt Q16665); test: ATG_HIF1a_CIS: Attagene CIS-FACTORIAL HepG2 Assay for human Hypoxia Inducible Factor 1 (HIF1A) (AID 2282951); details: HepG2 Attagene cis-factorial HIF1a reporter transcription; actives raise or lower the signal
Chain of Hypoxia-inducible factor 1-alpha (Homo sapiens) (Q16665 whole entry, looked up): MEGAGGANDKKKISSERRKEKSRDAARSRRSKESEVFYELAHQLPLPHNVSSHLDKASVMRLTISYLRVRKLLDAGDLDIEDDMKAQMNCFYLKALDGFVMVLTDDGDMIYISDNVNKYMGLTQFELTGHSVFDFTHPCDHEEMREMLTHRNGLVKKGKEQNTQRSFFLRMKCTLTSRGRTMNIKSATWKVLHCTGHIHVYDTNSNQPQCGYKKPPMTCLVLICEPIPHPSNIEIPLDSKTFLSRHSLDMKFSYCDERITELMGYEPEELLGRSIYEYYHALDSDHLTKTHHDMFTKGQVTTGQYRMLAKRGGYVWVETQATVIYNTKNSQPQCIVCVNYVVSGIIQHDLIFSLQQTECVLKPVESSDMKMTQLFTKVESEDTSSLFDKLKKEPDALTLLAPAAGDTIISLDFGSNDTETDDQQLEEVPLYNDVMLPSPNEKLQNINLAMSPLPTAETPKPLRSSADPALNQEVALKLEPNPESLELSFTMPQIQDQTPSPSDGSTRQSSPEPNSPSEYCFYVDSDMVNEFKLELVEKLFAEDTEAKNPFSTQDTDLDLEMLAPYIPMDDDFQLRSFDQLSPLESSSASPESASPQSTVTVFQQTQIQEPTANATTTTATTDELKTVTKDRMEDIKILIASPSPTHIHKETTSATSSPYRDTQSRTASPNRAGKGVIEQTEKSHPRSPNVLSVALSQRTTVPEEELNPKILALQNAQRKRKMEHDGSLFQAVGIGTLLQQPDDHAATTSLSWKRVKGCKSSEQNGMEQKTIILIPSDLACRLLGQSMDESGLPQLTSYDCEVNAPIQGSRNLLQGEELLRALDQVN
How it was run: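 HepG2, transient cis-reporter library, 24 h dosing. RNA → RT (oligo dT) → PCR → 6-FAM primer extension → HpaI → CE. Bidirectional curve fit vs DMSO.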

[6] = target: Hepatocyte nuclear factor 6 (Homo sapiens) (UniProt Q9UBC0); test: ATG_HNF6_CIS: Attagene CIS-FACTORIAL HepG2 Assay for human Hepatocyte Nuclear Factor 6 (HNF6) (AID 2282952); details: HepG2 Attagene cis-factorial HNF6 reporter transcription; actives raise or lower the signal
Chain of Hepatocyte nuclear factor 6 (Homo sapiens) (Q9UBC0 whole entry, looked up): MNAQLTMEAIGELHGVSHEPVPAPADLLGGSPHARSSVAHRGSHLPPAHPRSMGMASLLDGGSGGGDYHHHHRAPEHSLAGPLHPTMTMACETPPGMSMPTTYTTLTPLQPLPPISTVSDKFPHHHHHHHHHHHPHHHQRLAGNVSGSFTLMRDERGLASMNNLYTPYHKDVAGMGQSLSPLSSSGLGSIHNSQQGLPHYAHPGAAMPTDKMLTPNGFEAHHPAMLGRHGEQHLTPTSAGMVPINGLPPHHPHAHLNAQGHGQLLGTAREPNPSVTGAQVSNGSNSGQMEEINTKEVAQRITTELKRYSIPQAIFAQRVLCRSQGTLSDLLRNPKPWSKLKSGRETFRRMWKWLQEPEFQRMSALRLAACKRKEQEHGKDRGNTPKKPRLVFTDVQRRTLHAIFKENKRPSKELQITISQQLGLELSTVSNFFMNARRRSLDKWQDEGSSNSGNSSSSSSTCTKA
How it was run: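 HepG2 cells transiently transfected with cis-element-driven multiple reporter transcription units, dosed 24 h; reporter mRNA quantified by RT-PCR, FAM primer extension, HpaI digestion and capillary electrophoresis; bidirectional fit versus DMSO baseline.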

[7] = target: Heat shock factor protein 1 (Homo sapiens) (UniProt Q00613); test: ATG_HSE_CIS: Attagene CIS-FACTORIAL HepG2 Assay for human Heat Shock Transcription Factor 1 (HSE) (AID 2282953); details: HepG2 HSE cis-reporter, Attagene RNA transcription; actives raise or lower the signal
Chain of Heat shock factor protein 1 (Homo sapiens) (Q00613 whole entry, looked up): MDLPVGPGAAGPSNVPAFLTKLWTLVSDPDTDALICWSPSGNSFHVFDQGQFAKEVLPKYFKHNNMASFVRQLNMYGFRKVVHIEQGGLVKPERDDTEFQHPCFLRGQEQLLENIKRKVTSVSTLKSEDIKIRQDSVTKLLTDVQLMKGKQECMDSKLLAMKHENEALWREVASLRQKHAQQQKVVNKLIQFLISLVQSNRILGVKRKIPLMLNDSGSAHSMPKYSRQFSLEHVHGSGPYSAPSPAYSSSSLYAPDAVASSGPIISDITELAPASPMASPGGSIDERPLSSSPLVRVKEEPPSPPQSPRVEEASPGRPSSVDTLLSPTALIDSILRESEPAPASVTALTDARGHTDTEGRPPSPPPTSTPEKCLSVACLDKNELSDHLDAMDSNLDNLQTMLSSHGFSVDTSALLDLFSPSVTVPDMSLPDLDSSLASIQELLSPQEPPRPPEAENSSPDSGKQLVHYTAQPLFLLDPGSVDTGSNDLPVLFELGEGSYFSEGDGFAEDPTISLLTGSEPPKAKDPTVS
How it was run: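 HepG2 cells transiently transfected with multiple reporter transcription units under cis-regulatory promoter control, measuring endogenous transcription factor activity. After 24 h chemical exposure, reporter mRNA quantified by RT-PCR, fluorescent labelling, HpaI digestion and capillary electrophoresis; bidirectional fit versus DMSO.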

[8] = ATG_MRE_CIS: Attagene CIS-FACTORIAL HepG2 Assay for human Metal Responsive Element (MRE) (AID 2282954); details: HepG2 MRE cis-reporter transcription, Attagene multiplex; actives raise or lower the signal
How it was run: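 HepG2 cells transiently transfected with multiple cis-element reporter units measure endogenous MTF1-driven transcription. After 24 h compound exposure, reporter mRNA is quantified by RT-PCR with 6-FAM labelling, HpaI digestion and capillary electrophoresis; bidirectional fits versus DMSO.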

[9] = ATG_PBREM_CIS: Attagene CIS-FACTORIAL HepG2 Assay for human Phenobarbital-responsive Enhancer Module (PBREM) (AID 2282955); details: HepG2 PBREM cis-reporter, Attagene multiplexed transcription; actives raise or lower the signal
How it was run: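 HepG2, transient MRTU transfection, 24 h dosing; RNA → oligo(dT) RT → PCR → 6-FAM extension → HpaI → CE. Bidirectional fit vs DMSO.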

[10] = ATG_GRE_CIS: Attagene CIS-FACTORIAL HepG2 Assay for human Glucocorticoid Response Elements (GRE) (AID 2282947); details: HepG2 GRE cis-reporter, Attagene multiplex mRNA; actives raise or lower the signal
How it was run: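 HepG2 cells transiently transfected with multiple cis-promoter reporter units measure endogenous TF activity; 24 h compound exposure. Reporter mRNA quantified by RT-PCR, FAM labelling, HpaI digestion and capillary electrophoresis; bidirectional fit vs DMSO baseline.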

Measured: AC50

Chain of Bile acid receptor (Homo sapiens) (Q96RI1 whole entry, looked up): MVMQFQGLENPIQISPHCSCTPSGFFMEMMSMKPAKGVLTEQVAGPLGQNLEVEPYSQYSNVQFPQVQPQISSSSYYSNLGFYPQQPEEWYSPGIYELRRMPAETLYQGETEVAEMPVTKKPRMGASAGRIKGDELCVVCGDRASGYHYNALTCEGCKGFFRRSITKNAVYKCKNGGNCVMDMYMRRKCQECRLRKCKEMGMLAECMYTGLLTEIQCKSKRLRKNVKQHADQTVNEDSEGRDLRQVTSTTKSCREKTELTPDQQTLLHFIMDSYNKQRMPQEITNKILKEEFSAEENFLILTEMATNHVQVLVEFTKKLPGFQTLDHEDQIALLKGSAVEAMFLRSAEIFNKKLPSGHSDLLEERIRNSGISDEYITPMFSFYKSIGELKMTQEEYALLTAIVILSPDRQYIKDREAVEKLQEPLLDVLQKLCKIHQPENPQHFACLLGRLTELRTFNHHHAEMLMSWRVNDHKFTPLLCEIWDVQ

CC(=O)Nc1ccc(C)cc1C
not listed: [10]
inactive: all other assays above

c1ccc2sc(SN(C3CCCCC3)C3CCCCC3)nc2c1
not listed: [10]
inactive: all other assays above

O=C(O)c1ccc([N+](=O)[O-])cc1
not listed: [2] | [7]
inactive: all other assays above

O=C1NC(=O)c2ccccc21
not listed: [3] | [10]
inactive: all other assays above

O=C(O)c1snc(Cl)c1Cl
active: [6] 153 µM | [7] 158 µM | [8] 161 µM
not listed: [2]
inactive: all other assays above

Sc1nc(S)nc(S)n1
not listed: [3] | [9] | [10]
inactive: all other assays above

O=C(O)Cc1cccc2ccccc12
inactive: [1] | [3] | [4] | [5] | [6] | [8]

CNC(=O)Oc1ccc2c(c1)[C@]1(C)CCN(C)[C@@H]1N2C
not listed: [2] | [5]
inactive: all other assays above

Cc1ccc(Nc2ccc(O)c3c2C(=O)c2ccccc2C3=O)cc1
not listed: [2] | [10]
inactive: all other assays above

CCCCC/C=C/C=C/C=O
active: [1] 144 µM
not listed: [3] | [5] | [7]
inactive: all other assays above

O=c1[nH]nnc2ccccc12
not listed: [8] | [10]
inactive: all other assays above

Clc1cccc(Cl)n1
not listed: [2] | [7]
inactive: all other assays above

CN(CCOc1ccc(CC2SC(=O)NC2=O)cc1)c1ccccn1 (stereo unspecified)
active: [9] 66.1 µM
not listed: [7] | [8] | [10]
inactive: all other assays above

NNc1nc(-c2ccc(N)cc2)cs1
not listed: [10]
inactive: all other assays above

C=CC(=O)NCOCC(C)C
not listed: [9] | [10]
inactive: all other assays above

CCCCCCOC(=O)CC
not listed: [2]
inactive: all other assays above

OC1C(O)C(O)C(O)C(O)C1O (stereo unspecified)
not listed: [9] | [10]
inactive: all other assays above

CCCCNC(=O)NS(=O)(=O)c1ccc(C)cc1
not listed: [2] | [5] | [9]
inactive: all other assays above

Clc1nc(C(Cl)(Cl)Cl)c(Cl)c(Cl)c1Cl
inactive: [3] | [4] | [5] | [9]
active: [1] 22.6 µM | [2] 62.7 µM | [6] 49.9 µM | [8] 54.4 µM

— PubChem BioAssay (EPA / NIEHS)
